Results as given in PubChem BioAssay AID1347087 (National Center for Advancing Translational Sciences (NCATS), 2019).
Records with an inconclusive call do not appear. Values without a mark were called inactive. Active and inactive are the calls of the source. The call rests on the fitted dose curve.

assay: qHTS for Inhibitors of the Functional Ribonucleoprotein Complex (vRNP) of Lassa (LASV) Arenavirus: LASV Confirmatory Screen - GLuc reporter signal; conditions: LASV minigenome vRNP, Gaussia luciferase reporter; series mostly up to 53.9 µM; activity, negative = inhibition: at the top concentration

Row | Structure (SMILES) | activity, negative = inhibition | Potency
1 | CCOC(=O)OCC/C(SC(=O)OCC)=C(\C)N(C=O)Cc1cnc(C)nc1N | -20.6% | –
2 | CC[C@@H](C(=O)O)[C@@H]1O[C@@H]([C@@H](C)[C@H](O)[C@H](C)C(=O)[C@H](CC)[C@H]2O[C@]3(C=C[C@@H](O)[C@]4(CC[C@@](C)([C@H]5CC[C@](O)(CC)[C@H](C)O5)O4)O3)[C@H](C)C[C@@H]2C)[C@@H](C)C[C@@H]1C | – | 157 nM (active)
3 | S=C(NCc1ccc2c(c1)OCO2)N1CCN(c2ncnc3c2oc2ccccc23)CC1 | – | 1770 nM (active)
4 | FC(F)(F)c1ccc(C=Cc2nc(COc3ccc(CCCCn4ccnn4)cc3)co2)cc1 | – | 15.3 nM (active)
5 | Cc1cccc(-c2[nH]c(C(C)(C)C)nc2-c2ccc3c(c2)OCO3)n1 | – | 3430 nM (active)
6 | CCN(CC)C(=O)N[C@@H]1C=C2c3cccc4[nH]cc(c34)C[C@@H]2N(C)C1 | -9.43% | –
7 | O=C1c2ccccc2-n2c1nc1ccccc1c2=O | – | 2430 nM (active)
8 | CC(C)=CCC/C(C)=C/CC/C(C)=C/CC[C@]1(C)CCc2c(C)c(O)c(C)c(C)c2O1 | -9.56% [at 6 µM] | –
9 | CCC1OC2(C)C(O)C(/C=C/C=C/C=C/c3oc(=O)cc(OC)c3C)OC1(C)C2OC(C)=O (stereo not drawn) | – | 137 nM (active)
10 | CC[C@@]1([C@@H]2O[C@@H]([C@H]3O[C@@](O)(CO)[C@H](C)C[C@H]3C)C[C@H]2C)CC[C@H]([C@]2(C)CC[C@]3(C[C@H](O)[C@@H](C)[C@@H]([C@@H](C)[C@@H](OC)[C@H](C)C(=O)O)O3)O2)O1 | – | 335 nM (active)
11 | CCC(C)c1nccnc1OC (stereo not drawn) | -7.88% [at 110 µM] | –
12 | COc1cccc(-c2ccc(NC(=O)C3=C(C(=O)O)CCC3)c(F)c2)c1 | – | 6850 nM (active)
13 | C=C(C)[C@H]1Cc2c(ccc3c2O[C@@H]2COc4cc(OC)c(OC)cc4[C@@H]2C3=O)O1 | – | 30.6 nM (active)
